Results: PubChem BioAssay (NCI)
About 79,000 compounds went through this panel and 15% of them were active in at least one assay; those are over-represented in the sample as a whole. Calls of active or inactive are those of the source. No stated cut-off is given here; in the data, active means growth inhibition above about 70%; inactive means the rest.

Tests used:
[1] = NCI Yeast Anticancer Drug Screen. Data for the mec2-1 strain (AID 157); settings: S. cerevisiae mec2-1 strain, active compounds read high
Summary of the method: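 Vehicle-treated cultures served as reference for growth inhibition of compound-exposed mec2-1 yeast.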

[2] = NCI Yeast Anticancer Drug Screen. Data for the rad14 strain (AID 159);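 further: 0% = growth of vehicle-treated control cultures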; settings: S. cerevisiae rad14 strain growth inhibition, active compounds read high
Summary of the method: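 Yeast cells carrying a defined DNA-repair defect were exposed to compounds, and growth inhibition was calculated relative to vehicle-treated control cultures.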

[3] = NCI Yeast Anticancer Drug Screen. Data for the CLN2oe strain (AID 163);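 further: 0% = growth of vehicle-only control cultures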; settings: S. cerevisiae CLN2oe strain, active compounds read high
Summary of the method: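 Inhibition relative to vehicle-treated yeast is reported. Cells: strain with genetic alteration in cell-cycle control, grown with compound.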

[4] = NCI Yeast Anticancer Drug Screen. Data for the cln2 rad14 strain (AID 165);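 further: 0% = growth equal to vehicle treated cultures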; settings: S. cerevisiae cln2 rad14 strain, active compounds read high
Summary of the method: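 Each compound was tested on cln2 rad14 yeast. Inhibition of growth was calculated against vehicle-exposed controls.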

[5] = NCI Yeast Anticancer Drug Screen. Data for the bub3 strain (AID 167); settings: S. cerevisiae bub3 mutant strain, active compounds read high
Summary of the method: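 Compounds were applied to a genetically altered yeast strain carrying a cell-cycle control defect. Growth inhibition was scored against vehicle-treated controls.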

[6] = NCI Yeast Anticancer Drug Screen. Data for the wt2 strain (AID 169);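 further: 0% = growth of vehicle-treated yeast cultures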; settings: S. cerevisiae wt2 strain growth inhibition, active compounds read high
Summary of the method: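 Inhibition of yeast growth was determined after compound treatment, normalised to controls receiving only vehicle.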

[7] = NCI Yeast Anticancer Drug Screen. Data for the mlh1 strain (AID 171);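 further: 0% = growth of vehicle-treated control cultures of the same strain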; settings: S. cerevisiae mlh1 strain growth inhibition, active compounds read high
Summary of the method: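 Vehicle-normalised growth inhibition of a repair- or checkpoint-altered yeast strain following compound treatment.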

[8] = NCI Yeast Anticancer Drug Screen. Data for the sgs1 strain (AID 173);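 further: 0% = growth of vehicle-only control cultures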; settings: S. cerevisiae sgs1 mutant, active compounds read high
Summary of the method: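 Screen format: yeast with repair or checkpoint alterations, compound exposure, growth read relative to vehicle.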

[9] = NCI Yeast Anticancer Drug Screen. Data for the mlh1 rad18 strain (AID 175); settings: S. cerevisiae mlh1 rad18 strain growth inhibition, active compounds read high
Summary of the method: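 Vehicle-treated cultures served as the reference for growth inhibition in a yeast strain carrying DNA damage repair alterations exposed to each compound.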

[10] = NCI Yeast Anticancer Drug Screen. Data for the rad18 strain (AID 177); settings: S. cerevisiae rad18 mutant growth inhibition, active compounds read high
Summary of the method: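 Test articles were incubated with altered yeast defective in DNA damage repair. Results are given as inhibition of growth versus vehicle.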

[11] = NCI Yeast Anticancer Drug Screen. Data for the rad52 strain (AID 147);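 further: 0% = growth of vehicle-treated control cultures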; settings: S. cerevisiae rad52 mutant growth inhibition, active compounds read high
Summary of the method: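 Vehicle-treated cultures served as the reference for growth inhibition of compound-exposed yeast bearing a DNA repair mutation.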

[12] = NCI Yeast Anticancer Drug Screen. Data for the wt1 strain (AID 149);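 further: 0% = growth of vehicle-treated wt1 cultures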; settings: S. cerevisiae wt1 strain (SPY 50644) growth inhibition, active compounds read high
Summary of the method: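 Yeast wt1 strain exposed to compounds; growth inhibition measured relative to vehicle-treated controls.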

[13] = NCI Yeast Anticancer Drug Screen. Data for the rad50EPP+ strain (AID 151);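 further: 0% = growth of vehicle-treated control cultures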; settings: S. cerevisiae rad50 mutant strain, active compounds read high
Summary of the method: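 In this screen, rad50EPP+ yeast were exposed to compounds. Growth inhibition was scored against vehicle-treated controls.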

[14] = NCI Yeast Anticancer Drug Screen. Data for the mgt1 strain (AID 153); settings: S. cerevisiae mgt1 mutant growth inhibition, active compounds read high
Summary of the method: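 mgt1 strain exposed; growth vs vehicle control recorded as inhibition.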

[15] = NCI Yeast Anticancer Drug Screen. Data for the rad50 strain (AID 155);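 further: 0% = growth of vehicle-only cultures of the same strain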; settings: S. cerevisiae rad50 strain growth inhibition, active compounds read high
Summary of the method: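 Yeast carrying a defined DNA repair defect were exposed to test compounds, and growth was compared with vehicle-treated controls to give percent inhibition.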

[16] = NCI Yeast Anticancer Drug Screen. Data for the sgs1 mgt1 strain (AID 161);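 further: 0% = growth of cultures given vehicle only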; settings: S. cerevisiae sgs1 mgt1 strain, active compounds read high
Summary of the method: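 Test agents were incubated with a DNA-repair-mutant yeast strain. Growth was then read and compared against vehicle-treated controls.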

[17] = at 5.0 µM (retest, dose inferred, filed as 0.5)
[18] = at 50.0 µM (retest, dose inferred, filed as 5.0)

Measured: growth inhibition

CCCN(CCC)CC(O)c1cc(-c2ccc(Cl)cc2)nc2c(C)c(Cl)ccc12 (stereo unspecified)
active: [1]; at 11.0 µM 99% | [1]; at 33.0 µM 98% | [1]; [18] 98% | [1]; at 50.0 µM 98.9% | [1]; at 100.0 µM 96% | [2]; at 11.0 µM 99% | [2]; at 33.0 µM 98% | [2]; at 100.0 µM 97% | [3]; at 11.0 µM 97% | [3]; at 33.0 µM 98% | [3]; at 100.0 µM 94% | [4]; [18] 93% | [4]; at 50.0 µM 97.6% | [5]; at 11.0 µM 99% | [5]; at 33.0 µM 97% | [5]; [18] 96% | [5]; at 50.0 µM 97.4% | [5]; at 100.0 µM 94% | [6]; at 11.0 µM 99% | [6]; at 33.0 µM 97% | [6]; at 100.0 µM 96% | [7]; at 11.0 µM 99% | [7]; at 33.0 µM 98% | [7]; at 100.0 µM 95% | [8]; at 11.0 µM 98% | [8]; at 33.0 µM 97% | [8]; at 100.0 µM 95% | [9]; [18] 96% | [9]; at 50.0 µM 98.7% | [10]; at 11.0 µM 98% | [10]; at 33.0 µM 96% | [10]; at 100.0 µM 94%
inactive: [1]; [17] 9% | [2]; at 1.2 µM -2% | [2]; at 3.7 µM 13% | [3]; at 1.2 µM -3% | [3]; at 3.7 µM -3% | [4]; [17] 9% | [5]; at 1.2 µM -5% | [5]; at 3.7 µM -6% | [5]; [17] 6% | [6]; at 1.2 µM -3% | [6]; at 3.7 µM -7% | [7]; at 1.2 µM -3% | [7]; at 3.7 µM -2% | [8]; at 1.2 µM -2% | [8]; at 3.7 µM 3% | [9]; [17] 27% | [10]; at 1.2 µM -4% | [10]; at 3.7 µM -5%

C=CCC1=C(C)C(OC(=O)/C=C/c2ccccc2)CC1=O (stereo unspecified)
active: [5]; [18] 79%
inactive: [11]; at 1.2 µM -4% | [11]; at 3.7 µM 0% | [11]; at 11.0 µM 2% | [11]; at 33.0 µM 5% | [11]; at 100.0 µM 39% | [12]; at 1.2 µM -2% | [12]; at 3.7 µM -5% | [12]; at 11.0 µM -5% | [12]; at 33.0 µM -2% | [12]; at 100.0 µM -3% | [13]; at 1.2 µM -1% | [13]; at 3.7 µM 0% | [13]; at 11.0 µM 6% | [13]; at 33.0 µM 7% | [13]; at 100.0 µM 15% | [14]; at 1.2 µM -6% | [14]; at 3.7 µM -2% | [14]; at 11.0 µM -1% | [14]; at 33.0 µM 2% | [14]; at 100.0 µM 29% | [15]; at 1.2 µM 2% | [15]; at 3.7 µM 1% | [15]; [17] 10% | [15]; at 11.0 µM 2% | [15]; at 33.0 µM 8% | [15]; [18] 19% | [15]; at 50.0 µM 2.25% | [15]; at 100.0 µM 39% | [1]; at 1.2 µM -4% | [1]; at 3.7 µM -4% | [1]; [17] -11% | [1]; at 11.0 µM -4% | [1]; at 33.0 µM 0% | [1]; [18] -18% | [1]; at 50.0 µM 5.6% | [1]; at 100.0 µM 7% | [2]; at 1.2 µM 1% | [2]; at 3.7 µM 2% | [2]; at 11.0 µM 4% | [2]; at 33.0 µM 5% | [2]; at 100.0 µM 18% | [16]; [17] 23% | [16]; [18] 39% | [16]; at 50.0 µM 19.4% | [4]; [17] 17% | [4]; [18] 36% | [4]; at 50.0 µM 33.5% | [5]; at 1.2 µM 7% | [5]; at 3.7 µM 20% | [5]; [17] 25% | [5]; at 11.0 µM 33% | [5]; at 33.0 µM 36% | [5]; at 50.0 µM 40.6% | [5]; at 100.0 µM 47% | [6]; at 1.2 µM -10% | [6]; at 3.7 µM -11% | [6]; at 11.0 µM -8% | [6]; at 33.0 µM -5% | [6]; at 100.0 µM 12% | [7]; at 1.2 µM -3% | [7]; at 3.7 µM -2% | [7]; at 11.0 µM -2% | [7]; at 33.0 µM 3% | [7]; at 100.0 µM 42% | [8]; at 1.2 µM -9% | [8]; at 3.7 µM 26% | [8]; at 11.0 µM 6% | [8]; at 33.0 µM 6% | [8]; at 100.0 µM 53% | [9]; [17] 15% | [9]; [18] 59% | [9]; at 50.0 µM 5.85% | [10]; at 1.2 µM -5% | [10]; at 3.7 µM 0% | [10]; at 11.0 µM -1% | [10]; at 33.0 µM 5% | [10]; at 100.0 µM 31%

CC(=O)N/N=C/C(C)(C)C(C)(C)/C=N/NC(C)=O
active: [11]; at 100.0 µM 97% | [13]; at 100.0 µM 71% | [15]; at 100.0 µM 98% | [16]; [18] 78% | [16]; at 50.0 µM 70% | [6]; at 100.0 µM 88% | [7]; at 100.0 µM 91% | [8]; at 100.0 µM 98% | [9]; [18] 82% | [10]; at 33.0 µM 81% | [10]; at 100.0 µM 93%
inactive: [11]; at 1.2 µM -1% | [11]; at 3.7 µM -5% | [11]; at 11.0 µM -32% | [11]; at 33.0 µM 38% | [12]; at 1.2 µM -3% | [12]; at 3.7 µM -5% | [12]; at 11.0 µM 2% | [12]; at 33.0 µM 27% | [12]; at 100.0 µM 42% | [13]; at 1.2 µM -3% | [13]; at 3.7 µM 11% | [13]; at 11.0 µM 10% | [13]; at 33.0 µM 18% | [14]; at 1.2 µM 2% | [14]; at 3.7 µM -2% | [14]; at 11.0 µM -4% | [14]; at 33.0 µM -5% | [14]; at 100.0 µM 6% | [15]; at 1.2 µM -13% | [15]; at 3.7 µM -6% | [15]; [17] 4% | [15]; at 11.0 µM 16% | [15]; at 33.0 µM 38% | [15]; [18] 51% | [15]; at 50.0 µM 50.5% | [1]; at 1.2 µM 5% | [1]; at 3.7 µM 2% | [1]; [17] 4% | [1]; at 11.0 µM 1% | [1]; at 33.0 µM 2% | [1]; [18] 39% | [1]; at 50.0 µM 19.2% | [1]; at 100.0 µM 11% | [2]; at 1.2 µM 3% | [2]; at 3.7 µM 2% | [2]; at 11.0 µM 7% | [2]; at 33.0 µM 39% | [2]; at 100.0 µM 54% | [16]; [17] 15% | [4]; [17] 2% | [4]; [18] 20% | [4]; at 50.0 µM 5.8% | [5]; at 1.2 µM -1% | [5]; at 3.7 µM -4% | [5]; [17] 0% | [5]; at 11.0 µM -4% | [5]; at 33.0 µM -7% | [5]; [18] 16% | [5]; at 50.0 µM 35.4% | [5]; at 100.0 µM 16% | [6]; at 1.2 µM -1% | [6]; at 3.7 µM -2% | [6]; at 11.0 µM 7% | [6]; at 33.0 µM 39% | [7]; at 1.2 µM -7% | [7]; at 3.7 µM -5% | [7]; at 11.0 µM -2% | [7]; at 33.0 µM 19% | [8]; at 1.2 µM -6% | [8]; at 3.7 µM -8% | [8]; at 11.0 µM 25% | [8]; at 33.0 µM 67% | [9]; [17] 11% | [9]; at 50.0 µM 59.4% | [10]; at 1.2 µM -10% | [10]; at 3.7 µM 1% | [10]; at 11.0 µM 39%
